Compounds with a hit are over-represented: about 0.93% of the library has one in this group of screens.
TexasRed fluor – Texas Red fluorescence interference in TRb-SRC2 counter-screen | Potency, µM (top dose mostly 106 µM), without a hit: top-dose fluorescence change, negative = quenching | TRb/SRC2 Texas Red total fluorescence interference | hit rate 0.29% among 280,000; active means well fitted curve in either direction with a large enough effect; inconclusive means small, poorly fitted or top-dose-only effect; further: potency means the concentration at half of the fitted maximal effect
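Human TRb ligand-binding domain at 0.6 uM with 20 nM Texas Red SRC2 peptide in Tris buffer containing 1 uM T3 and 5% DMSO, incubated with compound 5 h at ambient temperature. Total fluorescence (555/632 nm) calculated as parallel + 2 × perpendicular.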
RGS12 GoLoco inh – RGS12 GoLoco-Gai1 interaction inhibition; P63096; hit rate 0.44% among 230,000; Gai1:RGS12 GoLoco peptide FP, rhodamine, 10 min; Potency, µM (doses to about 61.6 µM), for the others: top-dose activity, negative = inhibition, usual class: inhibitors; active means well fitted inhibition curve with a large enough effect, not every such curve was filed as active; inactive means no such curve, though single readings can be large or run the other way; further: potency means the concentration at half of the fitted maximal effect; nearly all actives have a fitted effect of over 30% in size
Target sequence (P63096 whole entry, looked up): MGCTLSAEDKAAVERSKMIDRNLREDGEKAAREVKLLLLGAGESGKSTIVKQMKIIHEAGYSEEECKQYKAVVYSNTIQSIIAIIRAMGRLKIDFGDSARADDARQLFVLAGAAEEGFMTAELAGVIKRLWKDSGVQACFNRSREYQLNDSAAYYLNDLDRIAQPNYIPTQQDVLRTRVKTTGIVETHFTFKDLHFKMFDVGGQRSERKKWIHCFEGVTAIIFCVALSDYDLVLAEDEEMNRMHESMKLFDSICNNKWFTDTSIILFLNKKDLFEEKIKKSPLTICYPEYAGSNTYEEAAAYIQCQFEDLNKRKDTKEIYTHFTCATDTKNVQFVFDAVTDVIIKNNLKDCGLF
TRb-SRC2 inh – TRbeta-SRC2 interaction inhibition; P10828; TRbeta-SRC2 peptide binding, fluorescence polarization; receptor liganded with 1 µM T3; Potency, µM (top dose mostly 106 µM), inactives show at the top dose activity change, negative = inhibition, usual class: inhibitors; hit rate 0.065% among 280,000; active means well fitted inhibition curve with a large enough effect; inconclusive means small, poorly fitted or top-dose-only effect, or effect the other way;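 further: potency means the concentration at half of the fitted maximal effect; plate controls were bound peptide for no effect and peptide without receptor for full effect; nearly all actives have a fitted effect of over 50% in size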
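Each compound concentration gave % activity, normalized to unbound and bound Texas Red SRC2 controls, from polarization read after 5 hr ambient incubation with T3-loaded human TRb LBD.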
FBPA coupling cs – counter-screen for Giardia aldolase inhibitors: coupling enzyme system; hit rate 0.67% among 290,000; coupling enzyme system counterscreen, AmpLite Red fluorescence; activity change, negative = inhibition, % at 58.2 µM, hits read low; in the data active means activity change below about -30%
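Compounds tested against the coupling enzymes alone at 57.5 uM final; readout was AmpLite Red fluorescence (525/598 nm) after 20 min at RT.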
* marks the source's active call; other numbers are inactive results; ? = inconclusive; . = no result given; ! = not confirmed by another sample; [ ] = another dose, or the depositor's remark. Unless noted, on the % scale 0 is the no-effect control and ±100 the full control effect.

SMILES	TexasRed fluor	RGS12 GoLoco inh	TRb-SRC2 inh	FBPA coupling cs
CCCCC/C=C\C\C=C/C=C/C=C/[C@@H](SCC(NC(C)=O)C(=O)O)[C@@H](O)CCCC(=O)O (some centres not stated)	0.1%	-0.9%	-5.4%	2.1
CCCCCCCCCCCCO	-2.8%[201 µM]	.	3.5%[201 µM]	.
C=CC1=C2C=C(C3CC3)N(C3CC3)C=C2C(=O)C(C)(OC(=O)c2ccco2)C1=O (configuration not stated)	-12.4%[11.2 µM]	2.4%[14.2 µM]	2.0%[11.2 µM]	-10.7
O=C(CSc1nc2ccccc2c2nc(-c3ccccc3)nn12)Nc1ccc(F)cc1	-1.4%	.	-4.8%	.
COc1cc2c(cc1O)CCC1C2CC[C@]2(C)[C@@H](O)CC[C@@H]12 (some centres not stated)	-3.5%	5.6%	3.8%	.
Nc1nc(N2CCOCC2)cc(=O)[nH]1	0.6%	20µM*	-13.8%	-14.7
O=C1/C(=C\c2ccco2)SC(=S)N1C1CCCCC1	.	.	.	-0.3
O=C(Nc1cccc(F)c1)[C@H](CSCc1ccccc1)N1Cc2ccccc2C1=O	?	.	2.4%	.
CC(=O)N1CCC(N(Cc2ccco2)C(=O)Nc2cccc(C)c2)CC1	4.4%	.	2.2%	.
CC(=O)OCCn1c(C)[n+](CCOC(C)=O)c2cc(Cl)c(Cl)cc21	2.7%	12.6µM*	5.0%	2.7
C=CC1=C2C=C(C3CC3)N(C3CCCC3)C=C2C(=O)C(C)(OC(=O)c2ccco2)C1=O (configuration not stated)	0.3%[11.2 µM]	2.1%[14.2 µM]	3.5%[11.2 µM]	-42.1*
NNC(=O)CN1C(c2cccc(Cl)c2)=Nc2ccc(Br)cc2C1c1ccccc1 (configuration not stated)	3.8%	-11.5%	-2.6%	-12.1
COc1cc(NC(=O)N2CCC(CN3CCc4ccccc4C3)CC2)cc(OC)c1	?	.	4.0%	.
Cc1cc2nc3c(=O)[nH]c(=O)nc-3n(C)c2cc1C=O	1.2%	10µM*	0.9%	-38.1*
CCC(=O)NC1=C(Cl)C(=O)C(NC(=O)CC)=C(Cl)C1=O	0.4%	1.26µM*	7.9%	-89.9*
COc1ccc(N/C=C2\CCc3ccccc3C2=O)cc1	-2.2%	-1.1%	2.5%	-39.2*
COc1ccccc1C(=O)Nc1c(C(=O)c2ccccc2)oc2ccccc12	0.0562µM*[quencher]	.	-12.1%	.
COc1ccc(NC(=O)CN(Cc2ccccc2)S(=O)(=O)c2ccc(C)cc2)cc1Cl	6.31µM*[quencher]	.	-10.7%	.
CC(C)(C)c1ccc(/C([O-])=C(/C(=S)NCc2ccco2)[n+]2ccccc2)cc1	-5.5%	48.7%	-10.9%	-30.4*
CC[C@H](C)[C@H](NC(=O)[C@H](Cc1cnc[nH]1)NC(=O)[C@@H](NC(=O)[C@H](CCCNC(=N)N)NC(=O)[C@H](CCCCN)NC(=O)[C@H](CCCNC(=N)N)NC(=O)[C@H](CCCCN)NC(=O)[C@@H](N)CC(N)=O)[C@@H](C)CC)C(=O)NCC(=O)N1CCC[C@H]1C(=O)NCC(=O)N[C@@H](CCCNC(=N)N)C(=O)N[C@@H](C)C(=O)N[C@@H](Cc1ccccc1)C(=O)N[C@@H](Cc1ccc(O)cc1)C(=O)N[C@H](C(=O)N[C@H](C(=O)N[C@@H](CCCCN)C(=O)N[C@@H](CC(N)=O)C(=O)N[C@H](C(=O)N[C@H](C(=O)NCC(=O)N[C@H](C(=O)N[C@H](C(=O)N[C@@H](CS)C(=O)O)[C@@H](C)CC)[C@@H](C)O)[C@@H](C)CC)[C@@H](C)CC)[C@@H](C)O)[C@@H](C)O	0.8%	.	2.5%	0.0
CC(C)C(=O)OC(=O)C(C)C	-1.4%[201 µM]	.	4.7%[201 µM]	.
CC(C)C[C@@H](C(=O)N[C@@H](Cc1c[nH]c2ccccc12)C(N)=O)N1C[C@]2(CCCN2C(=O)[C@H](Cc2ccccc2)NC(=O)[C@H](Cc2ccccc2)NC(=O)[C@H](CCC(N)=O)NC(=O)[C@H](CCC(N)=O)NC(=O)[C@@H]2CCCN2C(=O)[C@H](CCCCN)NC(=O)[C@@H]2CCCN2C(=O)[C@@H](N)CCCNC(=N)N)CC1=O	0.4%	.	3.6%	0.4
C/C(=N\Nc1ccc([N+](=O)[O-])cc1)c1ccc(N)cc1	0.316µM*[quencher]	15.8%	-27.3%[53 µM]	0.4
C/C(CC(=O)N1CCCC1)=N\NC(=O)c1cc2ccccc2cc1O	-25.7%	0.5%	6.8%	-64.7*
CCOC(=O)c1cnc2ccc(Cl)cc2c1Nc1ccc(OCC)cc1	-2.5%	.	8.3%	.
SMILES	TexasRed fluor	RGS12 GoLoco inh	TRb-SRC2 inh	FBPA coupling cs
CCCCCc1ccc(N)cc1	1.4%[201 µM]	.	-7.1%[201 µM]	.
CN(C)CCCNc1cc(O)c2c(c1O)C(=O)c1ccccc1C2=O	.	3.55µM*	.	.
O=[N+]([O-])c1ccc(O)cc1C(F)(F)F	1.3%[201 µM]	.	-8.7%[201 µM]	.
COc1cc(OC)cc(C(=O)OCC(=O)Nc2ccc(N3CCCCC3)cc2)c1	-1.5%	17.8µM*	1.8%	-1.2
C=CCc1cccc(/C=N/c2ncccc2O)c1O	0.2%	3.2%	0.6%	-42.8*
CCOC(=O)CC1(C)OCC(C[N+]2(C)CCCCC2)O1 (configuration not stated)	1.9%	11.2µM*	-1.6%	-0.7
COc1ccc(Cl)cc1C(=O)NCC(c1ccc(N(C)C)cc1)N1CCOCC1 (configuration not stated)	-1.4%	.	4.2%	.
Cc1cc(N2CCOCC2)nc(N)n1	1.0%	-1.4%	3.1%	0.2
CCOC(=O)Cn1c(C)[n+](C)c2cc(Cl)c(Cl)cc21	-5.8%	-1.1%	2.1%	0.3
O=C(NCCO)C(=O)NCC(c1ccc2c(c1)OCO2)N1CCOCC1 (configuration not stated)	-0.5%	.	3.1%	.
CC1=C(C#N)C(=O)N(C2CCS(=O)(=O)C2)C(=O)/C1=C\c1ccco1 (configuration not stated)	-23.6%	4.3%	5.7%	-30.6*
CCNC(=S)/C(=C(/[O-])c1ccc([N+](=O)[O-])cc1)[n+]1ccccc1	-0.5%	4.1%	3.3%	-3.8
CCOC(=O)c1cnc2ccc(Cl)cc2c1NCCN(C)C	-0.5%	-0.5%	6.9%	-56.8*
COC1=C(Nc2ccccc2)C(=O)c2ccccc2C1=O	-6.2%	0.7%	0.9%	-33.0*
O[N+]1=CC=CCC1=S.On1ccccc1=S.[Zn]	-0.3%	0.0%	1.3%	-41.6*
COc1ccc2c(c1)CC/C(=C\Nc1ccc3c(c1)OCO3)C2=O	8.0%	-19.1%	-8.7%	-49.0*
CCCCNc1cc(NC(C)=O)cc2cc(OC)c(OC)cc12	2.3%	.	3.9%	-44.1*
O=C(NC1CCCCCC1)c1ccc2c(c1)sc1nc(-c3ccc(F)cc3)cn12	1µM*[quencher]	.	-12.1%	.
CC1CCN(C2=C(NS(=O)(=O)c3ccc(Cl)cc3)C(=O)c3ccccc3C2=O)CC1	-0.3%	8.9%	-1.3%	-33.8*
CC(C)c1cccc(C(C)C)c1	-1.9%[201 µM]	.	1.0%[201 µM]	.
CCOC(=O)c1c(-c2ccccc2)oc2ccc(NS(=O)(=O)c3ccc(C)cc3)cc12	39.8µM*[quencher]	.	-11.6%	.
CCOc1ccc2c(c1)n([O-])c1c([n+]2=O)CCCC1	-2.2%	-20.8%	0.4%	-57.6*
CCc1ccc(NC(=O)C(NS(=O)(=O)c2cccs2)C(C)C)cc1 (configuration not stated)	-5.2%	.	2.6%	.
Cc1cc2nc(CCl)cc(=O)n2[nH]1	1.8%	5.7%	-0.7%	1.0
O=C1CCCC2=C1C(c1ccc(O)c(O)c1)c1c(ccc3ncccc13)N2 (configuration not stated)	-2.6%	-17.8%	-16.4%	-72.3*
CN(C)c1cccc2c1c(NC(=O)Nc1ccc(Cl)cc1Cl)nn2C	-1.3%	4.6%	-3.4%	-22.6
O=C1OC(Nc2cc(Br)cc3cccnc23)c2ccccc21 (configuration not stated)	4.4%	-1.4%	0.7%	-39.6*
CN(C)N1C(N)=C(C#N)C(c2cccs2)C2=C1CCCC2=O (configuration not stated)	-0.9%	12.8%	-3.1%	-18.8
Cc1ccsc1C1C(C#N)=C(N)N(N(C)C)C2=C1C(=O)CCC2 (configuration not stated)	9.1%	14.4%	5.3%	-43.8*
COc1ccc(N=CC2=C(O)c3ccccc3C2=O)cc1	-2.2%	5.8%	-7.6%	-1.1

Assay outcomes from PubChem BioAssay.
